# Values joined by “and” are separate entries in the source; they are usually repeats but may differ in a detail not shown here. Equal entries are not always repeated. Records with an inconclusive call do not appear. Where a call stands in place of a potency, no number is given. Active and inactive are the calls of the source. Calls follow the shape of the dose curve; as a rule, active = well fitted curve in the direction sought with a large enough effect; inconclusive = small, poorly fitted or top-dose-only effect, or another doubt; inactive = no such curve, though single readings can be large; an effect the other way counts as inactive or inconclusive.
# Key:
# [1] = qHTS of pediatric cancer cell lines to identify multiple opportunities for drug repurposing: Primary screen for TC32 cells (AID 1347089); also: nearly all actives have a fitted effect of over 60% in size; also: potency is read from the fitted curve at half-maximal effect
# Procedure, shortened: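 TC32 cells, 500-1,000/well in growth medium, compound-treated 48 h at 37 °C; viability from CellTiter-Glo luminescence. Primary screen: MIPE 11-point (0.78 nM–46 µM final), NPC 8-point (0.59 nM–46 µM final); confirmatory at 11-point dilutions.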
# [2] = qHTS of pediatric cancer cell lines to identify multiple opportunities for drug repurposing: Primary screen for DAOY cells (AID 1347090); also: nearly all actives have a fitted effect of over 55% in size; also: potency is read from the fitted curve at half-maximal effect
# Procedure, shortened: (§1)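 Viability measured as metabolically active cells via CellTiter-Glo luminescence following 48 hours of compound exposure, 11-point dilutions in confirmatory testing. 500-1,000 cells/well plated 5 hours before dosing; controls were DMSO and 2.3 µM bortezomib.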
# [3] = qHTS of pediatric cancer cell lines to identify multiple opportunities for drug repurposing: Primary screen for SJ-GBM2 cells (AID 1347091); also: potency is read from the fitted curve at half-maximal effect
# Procedure, shortened: as §1
# [4] = qHTS of pediatric cancer cell lines to identify multiple opportunities for drug repurposing: Primary screen for A673 cells (AID 1347092); also: nearly all actives have a fitted effect of over 45% in size; also: potency is read from the fitted curve at half-maximal effect
# Procedure, shortened: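 A673 cells (500-1,000 cells/well) were treated 48 hours at 37 degrees C with compounds at 11-point (0.78 nM to 46 µM) or 8-point (0.59 nM to 46 µM) dilutions. Viability read by CellTiter-Glo luminescence; concentration-response curves fitted.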
# [5] = qHTS of pediatric cancer cell lines to identify multiple opportunities for drug repurposing: Primary screen for SK-N-MC cells (AID 1347093); also: potency is read from the fitted curve at half-maximal effect
# Procedure, shortened: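 Metabolically active cells were quantified by ATP-dependent luminescence (CellTiter-Glo, 15 min at room temperature) following 48 h treatment. Cells had been plated at 500-1,000 per well and settled for 5 h beforehand.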
# [6] = qHTS of pediatric cancer cell lines to identify multiple opportunities for drug repurposing: Primary screen for BT-37 cells (AID 1347094); also: potency is read from the fitted curve at half-maximal effect
# Procedure, shortened: (§2)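 ATP-based luminescence (CellTiter-Glo) quantifies viability after a 48-hour exposure. Compounds are dosed across 8 or 11 final concentrations; DMSO and 2.3 µM bortezomib serve as controls.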
# [7] = qHTS of pediatric cancer cell lines to identify multiple opportunities for drug repurposing: Primary screen for U-2 OS cells (AID 1347096); also: nearly all actives have a fitted effect of over 50% in size
# Procedure, shortened: (§3)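 Viability after 48 h compound treatment at 37C, 500-1,000 cells/well, read as ATP luminescence with CellTiter-Glo. Primary screens used 11-point (MIPE, 0.78 nM-46 µM) or 8-point (NPC, 0.59 nM-46 µM) final concentrations; follow-up screens used 11-point dilutions.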
# [8] = qHTS of pediatric cancer cell lines to identify multiple opportunities for drug repurposing: Primary screen for SK-N-SH cells (AID 1347098); also: nearly all actives have a fitted effect of over 65% in size; also: potency is read from the fitted curve at half-maximal effect
# Procedure, shortened: (§4)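 Cells (500-1,000/well) rested 5 h, then received compounds for 48 h; metabolically active cells were measured by CellTiter-Glo luminescence. Final concentrations spanned up to 46 µM (MIPE, 11-point) or 0.59 nM-46 µM (NPC, 8-point) in primary screens, 11-point in follow-ups.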
# [9] = qHTS of pediatric cancer cell lines to identify multiple opportunities for drug repurposing: Primary screen for NB1643 cells (AID 1347099); also: nearly all actives have a fitted effect of over 50% in size; also: potency is read from the fitted curve at half-maximal effect
# Procedure, shortened: as §2
# [10] = qHTS of pediatric cancer cell lines to identify multiple opportunities for drug repurposing: Primary screen for LAN-5 cells (AID 1347100); also: potency is read from the fitted curve at half-maximal effect
# Procedure, shortened: as §3
# [11] = qHTS of pediatric cancer cell lines to identify multiple opportunities for drug repurposing: Primary screen for BT-12 cells (AID 1347101); also: nearly all actives have a fitted effect of over 25% in size; also: potency is read from the fitted curve at half-maximal effect
# Procedure, shortened: as §4
# [12] = qHTS of pediatric cancer cell lines to identify multiple opportunities for drug repurposing: Primary screen for Rh18 cells (AID 1347102); also: nearly all actives have a fitted effect of over 65% in size
# Procedure, shortened: as §3
# [13] = qHTS of pediatric cancer cell lines to identify multiple opportunities for drug repurposing: Primary screen for RD cells (AID 1347104); also: nearly all actives have a fitted effect of over 55% in size; also: potency is read from the fitted curve at half-maximal effect
# Procedure, shortened: as §2
# [14] = qHTS of pediatric cancer cell lines to identify multiple opportunities for drug repurposing: Primary screen for MG 63 (6-TG R) cells (AID 1347105); also: nearly all actives have a fitted effect of over 50% in size; also: potency is read from the fitted curve at half-maximal effect
# Procedure, shortened: as §2
# [15] = qHTS of pediatric cancer cell lines to identify multiple opportunities for drug repurposing: Primary screen for control Hh wild type fibroblast cells (AID 1347106); also: nearly all actives have a fitted effect of over 55% in size; also: potency is read from the fitted curve at half-maximal effect
# Procedure, shortened: as §3
# [16] = qHTS of pediatric cancer cell lines to identify multiple opportunities for drug repurposing: Primary screen for Rh30 cells (AID 1347107); also: series mostly up to about 46 µM; nearly all actives have a fitted effect of over 75% in size
# Procedure, shortened: as §3
# [17] = qHTS of pediatric cancer cell lines to identify multiple opportunities for drug repurposing: Primary screen for Rh41 cells (AID 1347108); also: nearly all actives have a fitted effect of over 70% in size; also: potency is read from the fitted curve at half-maximal effect
# Procedure, shortened: as §2
# [18] = qHTS of pediatric cancer cell lines to identify multiple opportunities for drug repurposing: Primary screen for NB-EBc1 cells (AID 1347095); also: potency is read from the fitted curve at half-maximal effect
# Procedure, shortened: as §2
# [19] = qHTS of pediatric cancer cell lines to identify multiple opportunities for drug repurposing: Primary screen for OHS-50 cells (AID 1347103); also: nearly all actives have a fitted effect of over 40% in size; also: potency is read from the fitted curve at half-maximal effect
# Procedure, shortened: as §4
# [20] = qHTS of pediatric cancer cell lines to identify multiple opportunities for drug repurposing: Primary screen for Saos-2 cells (AID 1347097); also: nearly all actives have a fitted effect of over 40% in size; also: potency is read from the fitted curve at half-maximal effect
# Procedure, shortened: as §2
Compound,Potency [1],Potency [2],Potency [3],Potency [4],Potency [5],Potency [6],Potency [7],Potency [8],Potency [9],Potency [10],Potency [11],Potency [12],Potency [13],Potency [14],Potency [15],Potency [16],Potency [17],Potency [18],Potency [19],Potency [20]
Cc1ccc2c(c1)C1CN(C)CCC1N2 (stereo unspecified),inactive,inactive,inactive,inactive,inactive,inactive,inactive,inactive,inactive,inactive,inactive,inactive,inactive,inactive,inactive,inactive,inactive,–,–,–
N[C@@H]1C[C@H]1c1ccccc1,inactive,inactive,inactive,inactive,inactive,inactive,inactive,inactive,inactive,inactive,inactive,inactive,inactive,inactive,inactive,inactive,inactive,inactive,inactive,–
O=c1[nH]c2ccccc2n1CCCN1CCC(n2c(=O)[nH]c3cc(Cl)ccc32)CC1,inactive,inactive,inactive,inactive,inactive,inactive,inactive,inactive,inactive,inactive,–,inactive,inactive,inactive,inactive,inactive,inactive,inactive,inactive,inactive
CN1C(=S)CN=C(c2ccccc2)c2cc(Cl)ccc21,inactive,inactive,inactive,inactive,inactive,inactive,inactive,inactive,inactive,inactive,inactive,inactive,inactive,–,inactive,inactive,inactive,inactive,–,inactive
C=C(C)[C@H]1Cc2c(ccc3c2O[C@@H]2COc4cc(OC)c(OC)cc4[C@@H]2C3=O)O1,1.67 µM (active) and 4.66 µM (active),168 nM (active) and 296 nM (active),422 nM (active),106 nM (active) and 743 nM (active),299 nM (active) and 590 nM (active),777 nM (active) and 2.17 µM (active),–,–,–,1.68 µM (active) and 526 nM (active),87.1 nM (active) and 122 nM (active),–,–,–,inactive,inactive,1.06 µM (active),3.35 µM (active) and 2.64 µM (active),138 nM (active) and 243 nM (active),944 nM (active)
C[C@@H]1O[C@@H](O[C@H]2C[C@@H](O)[C@]3(CO)[C@H]4[C@H](O)C[C@]5(C)[C@@H](C6=CC(=O)OC6)CC[C@]5(O)[C@@H]4CC[C@]3(O)C2)[C@H](O)[C@H](O)[C@H]1O,131 nM (active) and 93.8 nM (active),29.6 nM (active) and 53.1 nM (active),18.7 nM (active) and 75 nM (active),46.9 nM (active) and 66.8 nM (active),16.6 nM (active) and 23.7 nM (active),15.3 nM (active) and 49 nM (active),–,152 nM (active) and 344 nM (active),187 nM (active) and 299 nM (active),46.9 nM (active) and 211 nM (active),27.3 nM (active) and 61.7 nM (active),–,14.8 nM (active) and 33.5 nM (active),14.8 nM (active) and 33.5 nM (active),0.0148 µM (active),inactive,–,74.3 nM (active) and 266 nM (active),19.3 nM (active) and 49 nM (active),59 nM (active) and 75 nM (active)
COc1ccc(C(CN(C)C)C2(O)CCCCC2)cc1 (stereo unspecified),inactive,inactive,inactive,inactive,–,inactive,inactive,inactive,inactive,inactive,inactive,inactive,inactive,inactive,inactive,inactive,inactive,inactive,inactive,inactive
c1ccc2c(c1)Nc1ccccc1S2,inactive,inactive,inactive,inactive,inactive,inactive,inactive,–,inactive,inactive,inactive,inactive,inactive,inactive,inactive,inactive,inactive,inactive,–,48600 nM (active)
CCCN1CCC[C@@H]2Cc3[nH]ncc3C[C@H]21,inactive,inactive,inactive,inactive,inactive,inactive,inactive,inactive,inactive,inactive,inactive,inactive,inactive,inactive,inactive,inactive,inactive,inactive,–,–
C[C@]12CC[C@H]3[C@@H](CCC4=CC(=O)CC[C@@H]43)[C@@H]1CC[C@@H]2OC(=O)CCc1ccccc1,inactive,inactive,inactive,inactive,inactive,inactive,inactive,inactive,inactive,inactive,inactive,inactive,inactive,inactive,inactive,inactive,inactive,inactive,inactive,–
CCOP(=S)(OCC)Oc1cc(C)nc(C(C)C)n1,inactive,inactive,inactive,inactive,inactive,inactive,inactive,inactive,inactive,inactive,inactive,inactive,inactive,inactive,inactive,inactive,inactive,inactive,–,inactive
COc1ccc(C(=O)c2c(C)n(CCN3CCOCC3)c3ccccc23)cc1,inactive,inactive,inactive,inactive,inactive,inactive,inactive,inactive,inactive,inactive,inactive,inactive,inactive,inactive,inactive,inactive,inactive,inactive,–,inactive

# Source: PubChem BioAssay (NCATS)
